Pf growth 96h = Primary qHTS for delayed death inhibitors of the malarial parasite plastid, 96 hour incubation | Potency, µM (highest dose often 28.7 µM), inactives show at the highest dose activity change, negative = inhibition, actives largely listed as inhibitors | P. falciparum luciferase reporter growth, 96 h | 320,000 tested, 6.9% active; note: % is set by controls: 0 for no effect and ±100 for the full control effect
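Luminescence readout: decreased luciferase signal marks inhibited growth of reporter-expressing P. falciparum in infected red cells (2% hematocrit, 0.05% parasitemia final), exposed to compound two generations (96 h, 37 C, 5% CO2).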
Pf growth 48h = Primary qHTS for delayed death inhibitors of the malarial parasite plastid, 48 hour incubation. P. falciparum luciferase growth in erythrocytes, 48 h. Potency, µM (series often up to 28.7 µM), for the others: top-dose activity change, negative = inhibition, actives largely listed as inhibitors. 310,000 tested, 5.9% active; note: % is set by controls: 0 for no effect and ±100 for the full control effect
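Read-out is firefly luciferase luminescence from an integrated reporter in P. falciparum, so falling signal marks reduced parasite growth. Infected erythrocytes were at 2% hematocrit and 0.1% parasitemia (final) in Albumax-supplemented RPMI 1640.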
NS1 function inh = qHTS Assay for Inhibitors of Influenza NS1 Protein Function; Potency, µM (doses to about 46.1 µM), for inactives: at the top dose activity, positive = more growth; 270,000 tested, 0.4% active; calls by dose curve; note: actives are rising curves; nearly all actives have a fitted effect of over 50% in size
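Recovery from NS1-induced slow growth read by OD600 in budding yeast switched to galactose assay medium (pH 6.0, -URA) at 1:100 dilution. Compound 23 nl per well; the matching strain lacking NS1 serves as control.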
SARS PLP yeast = qHTS of Yeast-based Assay for SARS-CoV PLP | S. cerevisiae expressing SARS-CoV PLpro, growth rescue | Potency, µM (highest dose often 32.9 µM), without a hit: at the highest dose activity, positive = growth rescue, most hits filed as activators | 330,000 tested, 0.19% active | AID 485353, 2010; calls by dose curve; note: 0% is about no effect; nearly all actives have a fitted effect of over 55% in size
Starred values were filed as active, the others as inactive; ? = inconclusive; / = not tested or not shown; [ ] = remark or other dose. Sampled rows, rich in hits. Any-hit rate of the full collection: about 10%. Unless noted, calls come from the whole dose curve; as a rule, active = well fitted inhibition curve with a large enough effect; inconclusive = small, poorly fitted or top-dose-only effect, or another doubt; inactive = no such curve, though single readings can be large or run the other way. Potency is the fitted concentration of half-maximal effect.

SMILES	Pf growth 96h	Pf growth 48h	NS1 function inh	SARS PLP yeast
COc1cc(NC(=O)c2ccc3c(c2)OCCO3)ccc1NC(=O)c1ccco1	2.3µM*	60%	4%	1%
Clc1cccc(CNc2nnnn2-c2ccccc2)c1	15µM*	?	-1%	0%
O=C(CSc1ncn[nH]1)N/N=C/c1ccc(C(F)(F)F)cc1	-1%	-9%	2%	-2%
Cc1cc(C)c2[nH]c(=O)c(CN(Cc3nnnn3C3CCCC3)C3CCCCC3)cc2c1	1%	-2%	0%	-4%
Clc1ccc(N/N=C/c2ccncc2)cc1Cl	1.2µM*	2.3µM*	-32%	-86%
CCCCN1C(=O)C2(OCCCO2)c2cccc(C)c21	27%	2%	8%	18%
COc1cc2ccccc2cc1C(=O)Nc1ccc(Cc2ccncc2)cc1	4.1µM*	/	-101%	-38%
C=C1CCN([C@H](C(=O)NCc2ccccc2)C(C)C)S(=O)(=O)c2ccccc21	12µM*	?	3%	0%
O=C(c1cccc(S(=O)(=O)NCc2ccccc2)c1)N1CCCC(C(F)(F)F)C1 (configuration not stated)	-6%	?	/	-1%
C#Cc1ccc([C@@H]2C=C(C(=O)NCc3nc4ccccc4[nH]3)O[C@H](OCC)[C@H]2CCCO)cc1	?	?	-36%	1%
CCN(CC(=O)Nc1c(F)cccc1F)C(=O)CCN1C(=O)C2CC=CCC2C1=O (configuration not stated)	63%	0%	/	6%
Cc1cc(C)cc(N(CC(=O)Nc2ccc(C(F)(F)F)cc2)S(=O)(=O)c2c(C)[nH]c(=O)[nH]c2=O)c1	6%	15µM*	22%	2%
Cc1cc(NC(=O)CCC(=O)N(CC(=O)NC2CCCC2)c2ccc(Cl)c(Cl)c2)no1	43%	?	2%	1%
O=[N+]([O-])c1ccc(Nc2nc(N/N=C/c3cccc(F)c3)nc(N3CCCC3)n2)cc1	?	2.9µM*	23%	-16%
COc1ccc(O)c(/C=N/NC(=S)Nc2cccc(S(=O)(=O)N(C)C)c2)c1	4.7µM*	4.1µM*	?	?
Cc1nn(-c2ccccc2)c(N)c1C(c1ccccc1)c1c(C)nn(-c2ccccc2)c1N	13µM*	?	8%	4%
COc1cc(S(=O)(=O)N2CCOCC2)cc(C(=O)OCC(=O)NC2CCCCC2)c1OC	?	?	/	9%
CCN1CCN(c2ccc(S(=O)(=O)N3CCCCC3)cc2NC(=O)C(C)Oc2ccc(F)cc2)CC1 (configuration not stated)	-24%	8.3µM*	/	-3%
CCN(CC)CCOc1ccccc1C(=O)CCc1ccccc1	?	-15%	/	/
CNC(=S)N(Cc1ccc(OC)cc1)C1CC(=O)N(c2ccc(C(=O)OC)cc2)C1=O (configuration not stated)	5.9µM*	?	-21%	5%
Nc1nc(Nc2ccccc2)nc(C(F)(F)F)n1	7.4µM*	40%	-38%	0%
Cn1c(Cn2cnc3ccccc32)nnc1SCC(=O)CC(=O)Nc1ccccc1	-23%	-20%	?	4%
CC(=O)c1c(CSc2ccccc2)oc2ccc(O)c(CN(C)C)c12	2%	?	-5%	0%
O=C(CCNS(=O)(=O)c1ccc(Br)s1)NC1CCCC1	10µM*	?	2%	1%
Cc1ccnc(-n2c(C)cc(/C=N/NC(=O)COc3cccc4cccnc34)c2C)c1	-11%	-19%	0%	-1%
SMILES	Pf growth 96h	Pf growth 48h	NS1 function inh	SARS PLP yeast
C#Cc1ccc([C@@H]2C=C(C(=O)OCC=C)O[C@H](OCC)[C@H]2CCCO)cc1	2.3µM*	?	2%	0%
COc1ccccc1C(=O)Nc1ccnn1C1CCN(Cc2ncc[nH]2)CC1	?	13%	-10%	-3%
CCn1c(SCC(=O)NNC(=O)Cc2ccccc2)nnc1-c1ccncc1	0.33µM*	1.5µM*	0%	2%
COc1ccc(C(C)NC(=S)NC2CCCC2)cc1OC (configuration not stated)	?	1.9µM*	4%	3%
Cc1ccsc1CNC1CCCCC1	?	?	?	2%
Cc1ccc(S(=O)(=O)NC(CC(C)C)C(=O)Nc2nccs2)cc1 (configuration not stated)	/	?	4%	-5%
CC(C)C[C@@H](CN=[N+]=[N-])N1CCN(Cc2ccccc2)CCC1=O	?	22%	0%	-1%
COCCN(C(=O)COC(=O)Cc1ccc(Cl)cc1Cl)c1c(N)n(Cc2ccccc2)c(=O)[nH]c1=O	-2%	?	/	-1%
CC(C)C[C@@H]1NC(=O)[C@H](Cc2ccc(O)cc2)NC(=O)c2cc([N+](=O)[O-])cc(I)c2NCCC[C@@H](C(N)=O)NC1=O	10µM*	?	?	13%
CC[N+]1(C)CCC(=C2c3ccccc3CC(=O)c3sccc32)CC1 (configuration not stated)	12µM*	?	0%	-5%
N#C/C(=C/c1ccc(Sc2nc3ccccc3[nH]2)o1)c1cccc(Br)c1	-98%	/	16%	-2%
Cc1ccc(-c2nn(-c3ccccc3)cc2/C=C(\C#N)c2cccc(C#N)c2)o1	/	12µM*	2%	-1%
